Screens: PubChem BioAssay, National Center for Advancing Translational Sciences (NCATS)
HT1080 IDH1KD tx: toxicity to HT-1080 IDH1 knockdown cells (counter line); Potency, µM (series often up to 46.1 µM), for inactives: top-dose activity, negative = toxicity, most hits filed as cytotoxic; HT-1080 IDH1 knockdown viability, ATP luminescence, 48 h; actives 2% (n = 360,000);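 further: potency means the concentration at half of the fitted maximal effect; 0% = DMSO wells and -100% = cell-free medium wells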
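Knockdown cells (IDH1KD HT-1080) received compounds 2 h after plating at 750 cells/well and were kept 48 h at 37 °C in 5% FBS RPMI. A CellTiter-Glo luminescence read gave % activity for curve fitting.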
TDP1 cell CPT: growth inhibition of DT40 Tdp1-/-;hTDP1 cells with camptothecin (screen for TDP1 inhibitors). chicken DT40 Tdp1-/-;hTDP1 cells + 20 nM CPT, ATP luminescence, 48 h. Potency, µM (doses to about 46.2 µM), without a hit: top-dose activity change, negative = growth inhibition, hits mostly inhibitors. actives 12% (n = 420,000). AID 686979; further: potency means the concentration at half of the fitted maximal effect; nearly all actives have a fitted effect of over 55% in size
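Chicken DT40 Tdp1-/- cells complemented with human TDP1, 400 cells/well, exposed to compounds plus 20 nM camptothecin for at least 48 h at 37 C; viability read as ATP content by CellTiter-Glo luminescence.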
IL1B secr inh: blocks inflammasome-driven IL-1 beta release | THP-1 LPS/ATP IL-1B secretion, AlphaLISA, 16 h; active compounds read low | actives 4.7% (n = 360,000) | activity change, % at 57.5 µM; in the data active means activity change below about -50%; inconclusive means mostly about -30% to -49%
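Secreted IL-1B measured by AlphaLISA bead assay after 16 h compound exposure of THP-1 cells; compounds (final up to 57.5 uM) added 1 h before LPS (250 ng/mL) and ATP (1.25 mM) stimulation; lower signal means less secretion.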
HT1080-NT tox: kills 2HG-producing HT-1080-NT fibrosarcoma cells; HT-1080-NT fibrosarcoma viability, CellTiter-Glo ATP luminescence, 48 h; Potency, µM (top dose mostly 46.1 µM), without a hit: at the top dose activity, negative = less viability, most hits filed as cytotoxic; actives 1.6% (n = 360,000); AID 686970;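 further: NT is the 2HG producing partner of a matched IDH1 knockdown line; potency means the concentration at half of the fitted maximal effect; 0% = DMSO-treated cells and -100% = media-only wells without cells; nearly all actives have a fitted effect of over 55% in size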
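A 48-hour cytotoxicity screen used HT-1080-NT cells plated 2 hours before compound delivery. ATP-based CellTiter-Glo luminescence measured viability, normalized to DMSO and no-cell controls.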
DT40 TDP1 no CPT: qHTS for Inhibitors of human tyrosyl-DNA phosphodiesterase 1 (TDP1): qHTS in cells in absence of CPT | actives 15% (n = 420,000) | DT40 Tdp1-/- hTDP1 cells, no CPT, ATP luminescence, 48 h | Potency, µM (titrated, usually from 46.2 µM), for inactives: at the highest dose activity change, negative = growth inhibition, hits mostly inhibitors; further: potency means the concentration at half of the fitted maximal effect; nearly all actives have a fitted effect of over 55% in size
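Growth kinetics read by CellTiter-Glo luminescence after ≥48 hr at 37 °C. Cells: DT40 Tdp1-/- stably carrying human TDP1, 400 per well, compound exposure in the absence of CPT (DMSO vehicle).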
Numbers without * were called inactive; u = inconclusive; x = no result given; ! = not confirmed by another sample. Hits are enriched below; roughly 19% of the tested compounds scored in any of these assays. Unless noted, the call rests on the fitted dose curve; in most records, active means well fitted curve in the direction sought with a large enough effect; inconclusive means small, poorly fitted or top-dose-only effect, or another doubt; inactive means no such curve, though single readings can be large; an effect the other way counts as inactive or inconclusive. Unless noted, on the % scale 0 is the no-effect control and ±100 the full control effect.

SMILES | HT1080 IDH1KD tx | TDP1 cell CPT | IL1B secr inh | HT1080-NT tox | DT40 TDP1 no CPT
Cc1ccc(-c2csc3ncnc(N4CCN(C(=O)c5ccco5)CC4)c23)cc1 | u | u | -11 | u | u
CCC(C)NC(=O)CSC1=Nc2ccccc2C2=NC(CC(=O)NCc3ccccc3)C(=O)N12 (centres undefined) | 20% | 3% | 5 | 3% | -15%
Cc1sc2ccccc2c1CNC[C@H]1O[C@@H](n2cnc3c(N)ncnc32)[C@H](O)[C@@H]1O | 0% | -9% | 1 | 6% | -27%
CCc1ccc(NC(=O)CCCn2nc(CC)n3c(cc4occc43)c2=O)cc1 | -6% | u | -1 | 8% | -21%
Cc1nc(CS(=O)(=O)c2ccc(Cl)cc2)cc(N2CCOCC2)n1 | 12% | -8% | 15 | 13% | -8%
CC(C)(C)c1ccc(C(=O)Nc2nc3nc(-c4ccccc4)cc(=O)n3[nH]2)cc1 | x | -10% | x | x | -2%
COc1cc(COc2cc(N)c(Cl)cc2C(=O)CCC2CCN(CCNS(C)(=O)=O)CC2)cc(OC)c1 | x | 27µM* | x | x | 16µM*
CCCCOCCCNC(=O)C[C@@H]1C[C@@]2(C(=O)OC)CC(C)(C)CC=C2N(Cc2ccco2)C1=O | -3% | 21µM* | -2 | -1% | 23µM*
C[C@@H](C(=O)Nc1ccc2ccccc2c1)[C@H]1C[C@]1(C)[C@H](NC(=O)OCc1ccccc1)c1ccccc1 | -5% | 18µM* | u | -10% | 16µM*
CCCCCn1c(CN2CCN(c3ccc(OC)cc3)CC2)nc2c1c(=O)[nH]c(=O)n2C | x | u | x | x | 23µM*
CN1OC[C@@H]2CN(S(=O)(=O)c3cccc(C(F)(F)F)c3)[C@H](c3ccc(N4CCCCC4)cc3)C[C@@H]21 | 15% | u | -1 | 24% | u
COc1cccc(N(C(=O)Cn2nnc(-c3ccc(F)cc3)n2)C(C(=O)NCC2CCCO2)c2ccc(Cl)cc2)c1 (centres undefined) | -1% | u | -8 | -1% | u
COC(=O)[C@]12CCCCC=C1N(Cc1cccc3ccccc13)C(=O)[C@H](CC(=O)N1CCCCC1)C2 | u | u | 15 | u | 23µM*
CN(C)c1ccc(/C=C2\C=Cc3ccccc32)c(Cl)c1 | x | u | x | x | 13µM*
CCc1nc2ccccc2c(=O)n1NC(=O)c1c(O)c2ccccc2[nH]c1=O | 7% | 21µM* | -1 | 11% | 18µM*
CS(=O)(=O)N1CCc2cc(C(=O)Nc3ccc(C(F)(F)F)cc3)ccc21 | x | 9.2µM* | x | x | 8.2µM*
O=C(c1ccccc1Cl)N(Cc1ccco1)Cc1ccco1 | x | 21µM* | x | x | 15µM*
CC1(C)Cc2cccc(C(=O)Nc3ccc(F)cc3F)c2O1 | -6% | u | -5 | 1% | u
O=C(NNC(=O)c1cc(Cl)ccc1O)c1cccs1 | u | u | 29 | -28% | 18µM*
Cc1nc2cnc(Nc3ccccc3)nc2n(CCc2ccccc2)c1=O | x | -11% | x | x | -30%
Cc1ccc(-c2ccc(=O)n(CC(=O)N3CCN(c4cccc(C)c4)C(C)C3)n2)cc1 (centres undefined) | -20% | u | -61* | -29% | -22%
Cc1cccc(N2CCN(C(=O)CCn3c(=S)[nH]c4cc5c(cc4c3=O)OCO5)CC2C)c1 (centres undefined) | 1% | 16µM* | 0 | -8% | 23µM*
CCOc1ccc(S(=O)(=O)NCCC(=O)NCc2ccc(OC)c(OC)c2)cc1 | 6% | -20% | 10 | 6% | 15%
CCN(c1ccccc1)S(=O)(=O)c1cccc(C(=O)OCC(=O)Nc2ccc(NC(C)=O)cc2)c1 | 4% | u | 8 | 0% | -15%
O=C(O)c1ccc(NC(=S)Nc2ccc(S(=O)(=O)Nc3ccccn3)cc2)cc1 | 16% | 6% | 7 | 1% | 0%
SMILES | HT1080 IDH1KD tx | TDP1 cell CPT | IL1B secr inh | HT1080-NT tox | DT40 TDP1 no CPT
COC(=O)C[C@@H]1CC[C@@H](NS(=O)(=O)c2cccc(OC)c2)[C@@H](CO)O1 | 21% | 1% | -1 | 16% | 0%
Cc1ccccc1Oc1ccc2c(c1)[C@@H]1C[C@H](N(C)C(=O)c3ccco3)[C@H]([C@H](C)O)C(=O)N1CC2 | -5% | u | 0 | -2% | 18µM*
CCOC(=O)c1ccc(N2C(=O)c3[nH]nc(-c4ccccc4)c3C2c2cccs2)cc1 (centres undefined) | x | 23µM* | x | x | 21µM*
COC(=O)C1(NC(=O)CNC(=O)OCc2ccccc2)CCCC1 | 12% | 6% | -6 | 1% | -18%
CCN1CCN(c2ccc(S(=O)(=O)N3CCCCC3)cc2NC(=O)COc2ccc(Cl)cc2)CC1 | -2% | u | -26 | -5% | u
O=C(/C=C/c1ccco1)Nc1ccccc1N1CCCC1 | -8% | u | -7 | -10% | u
C[C@H](CO)N1C[C@H](C)[C@@H](CN(C)S(=O)(=O)c2ccc(F)cc2)Oc2ccc(NC(=O)NC3CCCCC3)cc2C1=O | -3% | -5% | -24 | 4% | -22%
NC(=O)c1ccccc1NC(=O)CSc1nc2c(c(=O)[nH]1)CCCC2 | 16µM* | u | 20 | 12µM* | u
CCOC(=O)c1ccccc1NC(=O)C1CCN(c2ncnc3sc(C)c(C)c23)CC1 | -6% | 23µM* | 54 | -5% | u
O=C(c1cc(S(=O)(=O)N2CCCC2)c[nH]1)N1CCN(c2cccc(Cl)c2)CC1 | x | u | x | x | -65%
CCOC(=O)c1ccc(N2C(=O)c3n[nH]c(C)c3C2c2ccccn2)cc1 (centres undefined) | -3% | -25% | -6 | -4% | -29%
CCCNC(=O)CN1C(=O)c2cccnc2Sc2ccccc21 | x | 6% | x | x | 2%
CC1CCCC(C)N1C(=O)Cn1cnc2cc([N+](=O)[O-])ccc2c1=O (centres undefined) | 7% | 7% | 35 | 3% | -1%
O=C(NCCC(=O)N1CCN(c2ccccn2)CC1)c1ccc(Cl)cc1 | 19% | -13% | -4 | 10% | u
Cc1cc(-c2nn(-c3ccccc3F)cc2CN(C)CC(O)CO)c(C)s1 (centres undefined) | -5% | -17% | -10 | 3% | -26%
Cc1ccc(-c2nc(CSCC(=O)N3CCCC3)c(C)o2)cc1 | -12% | -45% | 9 | -2% | -38%
CC1CCCN(C(=O)C2CCN(S(=O)(=O)c3cccc4nsnc34)CC2)C1 (centres undefined) | 0% | 8% | 13 | 1% | -1%
O=C(CSc1nc(Nc2ccccc2)nc(N2CCOCC2)n1)Nc1ccc([N+](=O)[O-])cc1 | 7% | 18µM* | u | 8% | 15µM*
O=C(Cc1ccccc1)N/N=C/c1cc(Br)cc(Cl)c1O | u | 3.7µM* | u | u | 2.3µM*
Clc1ccccc1-c1nnc2sc(-c3ccc(Br)o3)nn12 | -10% | -27% | -52* | 1% | -23%
Cc1nc(N)sc1-c1csc(Nc2ncccn2)n1 | 21µM* | 16µM* | -81* | u | 18µM*
